Compound activity (PubChem)
CCHFV vOTU inh: blocks the CCHF virus ovarian tumor domain protease; CCHFV vOTU protease, Pep-AMC fluorescence; inhibition, % at 11.5 µM; hit rate 0.55% among 370,000; AID 651958; note: 0% = vehicle wells with enzyme and 100% = no enzyme wells
GDH-TPI counter: inhibits GDH-TPI coupling enzymes, artifact for Mtb FBA screen; GDH-TPI coupled enzyme counterscreen, NADH absorbance; inhibition, % at 4.8 µM; hit rate 1.2% among 360,000; AID 588335;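 note: 0% = DMSO wells and 100% = wells lacking the enzyme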
Mtb FBA inh: inhibits M. tuberculosis FBA enzyme | P9WQA3 | purified M. tuberculosis FBA, fluorescence read-out | inhibition, % at 1 µM | hit rate 2.3% among 360,000; in the data active = inhibition above about 27%;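 note: 0% = vehicle and 100% = reference inhibitor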
Target sequence (P9WQA3 whole entry, looked up): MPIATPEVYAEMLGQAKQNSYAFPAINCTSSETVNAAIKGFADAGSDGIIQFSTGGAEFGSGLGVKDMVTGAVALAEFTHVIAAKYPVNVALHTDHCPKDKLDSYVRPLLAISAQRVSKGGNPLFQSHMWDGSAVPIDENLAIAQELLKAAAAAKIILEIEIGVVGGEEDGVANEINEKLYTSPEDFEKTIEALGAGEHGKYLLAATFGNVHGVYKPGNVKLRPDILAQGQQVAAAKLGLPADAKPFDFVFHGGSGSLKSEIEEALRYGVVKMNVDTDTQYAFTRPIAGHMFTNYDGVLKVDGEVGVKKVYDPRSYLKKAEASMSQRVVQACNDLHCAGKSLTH
Vc quorum ag: inducers of Vibrio cholerae quorum light production without autoinducers. V. cholerae BH1578 lux reporter, luminescence, 6 h. AID 588436. activation, % at 18.7 µM. hit rate 0.16% among 350,000; in the data active = activation mostly above about 9.7%, no sharp cut-off
An asterisk follows results filed as active; i = inactive; . = no result given; + = active, no number. Compounds with a hit are over-represented: about 3.9% of the library has one in this group of screens. Cut-off read from the data, not from the text of the source, unless noted: active = inhibition above about 30%; inactive = the rest.

SMILES	CCHFV vOTU inh	GDH-TPI counter	Mtb FBA inh	Vc quorum ag
Cc1cccc2cc(C#N)c(NCCNS(=O)(=O)c3ccccc3)nc12	-14	-3	13	-1
CC(=O)Nc1ccc(-c2ccnc3c2CC(C)(C(=O)Nc2ccc4c(c2)OCO4)O3)cc1 (centres undefined)	11	14	0	i
COc1cccc(CNC(=O)[C@H]2CCCN2C(=O)[C@H]2CCCN2C(=O)c2cccc(OC)c2)c1	-6	.	.	.
CCOc1ccccc1NC(=O)NCc1ccco1	-1	6	1	i
N#CC1=C(N)SC2(CCCCC2)SC1c1ccccc1 (centres undefined)	.	4	1	i
Cc1ccc(/C=C(\C#N)C(=O)Nc2c(C)cccc2C)s1	-3	45*	3	i
CN(C)c1ccc(/C=N/NC(=O)c2cccc(N3CCCC3=O)c2)cc1	5	46*	-8	i
COc1ccccc1/C=C/C=N/NC(=O)CC1C(=O)NN=C1C (centres undefined)	-7	37*	0	0
Cc1ccc(/C=N/NC(=O)c2ccc3nc[nH]c3c2)o1	22	63*	2	i
CN(C)c1ccc(C=C2C(=O)NC(=O)NC2=O)cc1	15	31*	-3	-1
CCOC(=O)C1CCN(C(=O)c2cc3cc4ccc(C)cc4nc3o2)CC1	-4	32*	7	i
CCOC(=O)c1nn(-c2ccc3c(c2)CCN3C(C)=O)cc1O	-88	26	+	-7
C/C(=N\n1c(C)nc2ccccc2c1=O)c1ccc(N)cc1	0	35*	0	1
COc1ccc(S(=O)(=O)N2CCOc3ccccc32)cc1	-3	-3	154*	i
COc1ccc(-c2nnc(NC(=O)c3ccc(S(=O)(=O)N4CCCc5ccccc54)cc3)o2)cc1	.	37*	-1	i
C=CCn1c(N)cc(=O)nc1SCC(=O)NC(C)c1ccccc1 (centres undefined)	9	2	-1	3
Cc1ccc2[nH]c(C)c(/C=N/Nc3nc4ccccc4s3)c2c1	9	38*	1	.
Cc1ccc(NC(=O)C(c2ccc(Cl)cc2Cl)N2CCCC2)cc1 (centres undefined)	-5	-2	1	0
O=C(COc1ccc(F)cc1Br)Nc1ccccc1N1CCCC1	8	4	2	-1
Cc1cc(O)cc(O)c1C=NCc1ccco1	-9	33*	2	i
COc1cccc2cc(C(=O)NCCN3CCOCC3)oc12	1	1	9	0
O=C(CSc1nnc(CNC(=O)c2ccccc2F)o1)Nc1ccc2c(c1)OCCO2	4	0	3	i
Cc1nc2c(S(=O)(=O)c3ccccc3)cnn2c(C)c1C	-6	0	44*	-1
O=S(=O)(Nc1nc2ccccc2nc1NCC1CCCO1)c1cccs1 (centres undefined)	11	27	5	8
COc1ccc(CNCc2ccncc2)c(OC)c1	-10	-5	3	i
SMILES	CCHFV vOTU inh	GDH-TPI counter	Mtb FBA inh	Vc quorum ag
CC(OC(=O)c1cccnc1Cl)C(=O)Nc1ccc(S(N)(=O)=O)cc1 (centres undefined)	6	-6	0	0
CN1CCN(C(=O)c2ccccc2NC(=O)c2ccccc2)CC1	11	4	-1	0
Cc1nc2c(sc(=S)n2Cc2ccco2)c(=O)n1CC(=O)Nc1ccc(F)cc1	19	16	-1	0
COc1ccc(/C=N/Nc2cc(C)nc(N3CCOCC3)n2)cc1OC	1	11	2	-1
CCCn1nnnc1NCc1ccccc1OCC	-13	23	-1	0
Cc1cccc(-c2nc(CS(=O)CC(=O)NC3CCCC3)c(C)o2)c1 (centres undefined)	1	10	4	0
CS(=O)(=O)c1ccc2nc(NC(=O)c3ccco3)sc2c1	20	46*	-2	0
CC(C)(C)NC(=O)CSc1nc(-c2ccccc2)c(-c2ccccc2)[nH]1	5	8	7	i
CCNC(=S)NNC(=O)c1cc(-c2ccc(OCC)cc2)nc2ccccc12	4	37*	11	i
COc1ccc(/C=N/Nc2cc(C)nc(N)n2)cc1	1	35*	-1	-2
Cc1cccc(NC(=O)c2ccc3[nH]c(=O)c(=O)[nH]c3c2)n1	10	32*	6	-2
C#CCSc1nnc(-c2sc(-c3ccccc3)nc2C)n1C	-13	7	36*	0
CCOC(=O)C1CCN(S(=O)(=O)c2cccc(-c3cn4cc(C)ccc4n3)c2)CC1	2	6	8	.
Cc1ccc2nc(C3CCCCC3)c(Cc3cccc(Cl)c3)n2c1	-1	.	145*	.
Cc1c(C(=O)N/N=C/c2ccccc2)sc(=S)n1C	16	23	-2	-1
